Assay results: PubChem BioAssay AID1259418 (Broad Institute, 2018)
About 840 (25%) of roughly 3,400 compounds were called active. About 11% were inconclusive and are not listed. Only a sample is shown. Potency and affinity values are given separately. Unmarked numbers belong to inactive results.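 The calls were made as follows: active = fitted half-maximal concentration of signal decrease at or below twice the sample's top tested concentration; inconclusive = flat curve between -70 and -30 percent, or poor fit; inactive = flat within 30 percent, signal rise, or potency above limit.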

Assay: inhibitors of Toxoplasma growth in IFN-γ-primed HeLa – cell-based, ME49Luc, luciferase, 72 h, dose response (AID 1259418)
Settings: T. gondii ME49Luc in IFN-y HeLa, hits give low values, -100% = high-dose IFN-γ control wells; at 19.5 µM unless noted
Work on `Cc1ccc(NC(=O)COc2nc(C)nc3ccccc23)c(C)c1` yielded a max activity of 13.8% [at 0.68 µM].
Molecule `COc1ccc(-c2nc(Nc3ccc(F)c(Cl)c3)c3ccccc3n2)cc1` has a max activity of 19.7%.
With `CO[C@H]1CCN(c2ccc(C)nn2)[C@H]1Cc1cnn(C)c1` the max activity was -9.84% [at 1.2 µM].
With `Cc1nc(-c2ccc(F)cc2)sc1-c1ccc(SCc2ccccc2Cl)nn1` the max activity was 10% [at 0.16 µM].
`Cc1ccc(-c2nc(Cn3nnc(-c4nc(-c5ccccc5Cl)no4)c3C)c(C)o2)cc1` showed a max activity of -11.4% [at 2.6 µM].
For `CC(CCc1ccccc1)Nc1nc(-c2ccc(Cl)cc2)nc2ccccc12` (stereo not drawn), the max activity was -14.3% [at 5 µM].
Work on `COc1ccc(-c2nc(N3CCN(c4cccc(C)c4C)CC3)c3ccccc3n2)cc1` yielded a max activity of 17%.
Molecule `Cc1ccc(-c2nc3c(s2)CN(C(=O)NCc2ccccc2)CC3)cc1` has a max activity of -24.6% [at 0.35 µM].
For `CCCNC(=O)N1CCc2nc(-c3ccc(C)cc3)sc2C1`, the max activity was -30.1% [at 0.16 µM].
`O=C(Nc1ccc(-c2nc(-c3ccccc3)co2)cc1)c1ccccc1F` gave a max activity of -7.4% [at 10 µM].
Molecule `COCCN1C(=O)CCC12CCC(NC(=O)c1cc(C)on1)CC2` (stereo not drawn) has a max activity of 12.8%.
Molecule `Cc1cc(C)cc(S(=O)(=O)N2CCC3(CC2)NCCN=C3NC2CCCC2)c1` has a max activity of 8.57% [at 0.35 µM].
For `Cc1ccc(S(=O)(=O)N2CCC3(CC2)NCCN=C3NC2CCCC2)cc1C`, the max activity was 15.2% [at 1.35 µM].
Molecule `Cc1cc(C)c(S(=O)(=O)N2CCC3(CC2)NCCN=C3NC2CCCC2)cc1C` has a max activity of -17.7%.
In the case of `CCOc1ccc(-c2ccc(OCCNC(=O)c3sc(-c4ccccc4)nc3C)nn2)cc1`, the max activity is reported as 10.6%.
With `O=C(CCn1cnc2cc(-c3noc(Cc4c[nH]c5ccccc45)n3)ccc21)N1CCCC1` the max activity was 27.3%.
`CCCC(=O)Nc1ccc(-c2nc(-c3ccc(C)cc3C)co2)cc1` showed a max activity of -18.1% [at 1.35 µM].
With `O=C(COc1ccc(F)cc1)Nc1ccc2c(c1)CCC(=O)N2` the max activity was -4.48% [at 1.35 µM].
For `Cc1cccc(C(=O)Nc2ccc(-c3nc(-c4ccccc4)co3)cc2)c1`, the max activity was 70.1%.
For `COc1ccc(-c2nc(Cn3nnc(-c4nc(-c5ccc(SC)cc5)no4)c3C)c(C)o2)cc1`, the max activity was -6.45% [at 5 µM].
`O=S(=O)(c1ccccc1F)N1CC[C@@H]2[C@@H](CO)Nc3ccc(C4=CCCCC4)cc3[C@@H]21` gave a max activity of 37.4% [at 10 µM].
In the case of `O=S(=O)(c1ccccc1F)N1CC[C@H]2[C@H](CO)Nc3ccc(C4=CCCCC4)cc3[C@H]21`, the max activity is reported as 39.3% [at 10 µM].
With `Cc1cccc(S(=O)(=O)N2CC[C@@H]3[C@H](CO)Nc4ccc(-c5ccccc5F)cc4[C@@H]32)c1` the max activity was 25.7% [at 10 µM].
With `O=S(=O)(c1ccccc1F)N1CC[C@@H]2[C@H](CO)Nc3ccc(C4=CCCCC4)cc3[C@@H]21` the max activity was 7.48% [at 10 µM].
Molecule `COc1ccccc1S(=O)(=O)N1CC[C@H]2[C@H](CO)Nc3ccc(-c4ccc(C#N)cc4)cc3[C@H]21` has a max activity of 23% [at 21 µM].
`CC(=O)NCC(=O)N1CCC2(CC1)CC(c1ccccc1)C(=O)N2` (stereo not drawn) gave a max activity of 28.8%.
In the case of `COc1ccc(NC(=O)Nc2ccc(-c3nc(-c4cc(C)ccc4C)co3)cc2)c(OC)c1`, the max activity is reported as 9.16% [at 5 µM].
In the case of `CS(=O)(=O)NCc1cnc2n1CCN(Cc1cccs1)CC2`, the max activity is reported as 48.8%.
With `CCN1C(=O)CCc2cc(NC(=O)Cc3ccccc3Cl)ccc21` the max activity was -5.27% [at 0.16 µM].
`COc1ccc(-c2nc(NCCC3=CCCCC3)c3ccccc3n2)cc1` gave a max activity of -27.2% [at 1.35 µM].
In the case of `CN1[C@@H]2Cn3c(ccc(/C=C/c4ccccc4)c3=O)[C@H]1[C@@H](C(=O)NC1Cc3ccccc3C1)[C@@H]2CO`, the max activity is reported as 15.2% [at 5 µM].
With `Cc1ccc2c(c1C)-n1cccc1C1(CCN(C(=O)c3ccco3)CC1)N2` the max activity was 10.9% [at 0.16 µM].
Molecule `Cc1oc(-c2ccccc2)nc1CSc1nc2c(c(=O)[nH]1)CN(Cc1ccc(Cl)cc1)CC2` has a max activity of 14.5% [at 0.16 µM].
With `COc1ccc(CN2CCc3nc(SCc4nc(-c5ccc(C)cc5)oc4C)[nH]c(=O)c3C2)cc1` the max activity was 16.3%.
For `Cc1ccc(-c2nc(CSc3nc4c(c(=O)[nH]3)CN(Cc3ccccc3)CC4)c(C)o2)cc1`, the max activity was -18% [at 0.68 µM].
Work on `Cc1ccc(-c2nc(CSc3nc4c(c(=O)[nH]3)CN(Cc3ccc(F)cc3)CC4)c(C)o2)cc1` yielded a max activity of 26% [at 0.16 µM].
In the case of `Cc1nc(-c2ccc(F)cc2)sc1-c1ccc(SCCN2CCOCC2)nn1`, the max activity is reported as 231%.
In the case of `O=C(Nc1ccc(F)cc1)Nc1ccc(-c2nc(-c3cccc(Br)c3)co2)cc1`, the max activity is reported as 4.84% [at 10 µM].
Molecule `COc1ccc(-c2nc(N3CCCC(C)C3)c3ccccc3n2)cc1` (stereo not drawn) has a max activity of 20.4% [at 1.35 µM].
With `O=C(CCC1N=C2c3ccccc3N=C(SCc3cc(=O)n4ccccc4n3)N2C1=O)NCc1ccc2c(c1)OCO2` (stereo not drawn) the max activity was 14.1% [at 0.35 µM].
`COc1ccccc1CNC(=O)CC1N=C2c3ccccc3N=C(SCc3ccc(F)cc3)N2C1=O` (stereo not drawn) showed a max activity of 11.2% [at 10 µM].
For `O=C(CCC1N=C2c3ccccc3N=C(SCc3cc(=O)n4ccccc4n3)N2C1=O)NCc1cccs1` (stereo not drawn), the max activity was 13.4% [at 0.16 µM].
For `Cc1ccc(CSC2=Nc3ccccc3C3=NC(CC(=O)NCc4cccs4)C(=O)N23)c(C)c1` (stereo not drawn), the max activity was 21.5% [at 0.68 µM].
With `O=C(CC1N=C2c3ccccc3N=C(SCc3cc(=O)n4cc(Cl)ccc4n3)N2C1=O)NCc1cccs1` (stereo not drawn) the max activity was 41.3% [at 0.35 µM].
Molecule `CCOC(=O)CSC1=Nc2ccccc2C2=NC(CCC(=O)NCc3cccs3)C(=O)N12` (stereo not drawn) has a max activity of 13.6% [at 10 µM].
`Cc1c(Cl)cccc1NC(=O)CN1CCC2(CC1)N=C(c1ccc(F)cc1)C(=O)N2` gave a max activity of -21.7% [at 1.35 µM].
Molecule `Cc1ccc(CC(=O)Nc2ccc(-c3nc(-c4ccc(C)cc4)co3)cc2)cc1` has a max activity of 19.1% [at 10 µM].
Work on `Cc1oc(-c2ccccc2)nc1Cn1nnc(-c2nc(-c3ccc(Cl)c(F)c3)no2)c1C` yielded a max activity of 7.02%.
For `Cc1cccc(C2=NC3(CCN(CC(=O)Nc4ccc(C)c(F)c4)CC3)NC2=O)c1`, the max activity was -23%.
With `N#Cc1c(N2C[C@@H]3NCCO[C@H]3C2)c(F)cc2c(=O)c(C(=O)O)cn(C3CC3)c12` the max activity was 13.7%.
`COC(=O)Cn1cc(CN2CCCC2c2cc(C(C)C)on2)c2cc(OC)ccc21` (stereo not drawn) gave a max activity of 14.7%.
For `COc1ccc2c(c1)NC1(CCN(C(=O)Cc3ccc(C)cc3)CC1)c1cccn1-2`, the max activity was 5.57% [at 0.35 µM].
With `CCCCc1ccc(Nc2ncnc3c2cnn3-c2ccc(Cl)cc2)cc1` the max activity was -18.1% [at 5 µM].
With `Cc1cccc(-c2nc(CN3CCc4c(sc5c4CCCC5)C3c3ccccc3)c(C)o2)c1` (stereo not drawn) the max activity was 18.5%.
Work on `O=C(CCC1N=C2c3ccccc3N=C(SCc3ccc(F)cc3)N2C1=O)NCc1cccs1` (stereo not drawn) yielded a max activity of 11.9% [at 1.35 µM].
For `O=C(CC1N=C2c3ccccc3N=C(SCc3ccc(Cl)cc3)N2C1=O)NC1CCCCC1` (stereo not drawn), the max activity was -16.8% [at 0.35 µM].
Work on `O=C(CCC1N=C2c3ccccc3N=C(SCc3ccc(Cl)cc3)N2C1=O)NCc1ccc2c(c1)OCO2` (stereo not drawn) yielded a max activity of -24.4% [at 0.35 µM].
`O=C(CCC1N=C2c3ccccc3N=C(SCc3ccccc3F)N2C1=O)NCc1ccc2c(c1)OCO2` (stereo not drawn) gave a max activity of 17.7% [at 0.16 µM].
Molecule `Cc1ccc(CSC2=Nc3ccccc3C3=NC(CC(=O)NCc4cccs4)C(=O)N23)cc1` (stereo not drawn) has a max activity of 21.6% [at 2.6 µM].
In the case of `Cc1ccc2c(c1)cc(S(=O)(=O)c1ccccc1)c(=O)n2CC(=O)NC1CCCC1`, the max activity is reported as -10.6% [at 0.35 µM].
`COc1ccc(CNC(=O)Nc2ccc(-c3nc(-c4ccccc4)co3)cc2)cc1` showed a max activity of 134%.
`O=C(Cc1ccccc1)N1CCC2(CC1)Nc1cc(F)ccc1-n1cccc12` showed a max activity of 8.98% [at 0.68 µM].
In the case of `COc1ccccc1CNC(=O)CCC1N=C2c3ccccc3N=C(SCC#N)N2C1=O` (stereo not drawn), the max activity is reported as 14.4% [at 1.35 µM].
In the case of `C=CCNc1ncnc2c1cnn2-c1ccc(Cl)cc1`, the max activity is reported as 134% [at 0.35 µM].
`CCOC(=O)CC(=O)Nc1ccc(-c2nc(-c3cc(C)ccc3C)co2)cc1` showed a max activity of -6.71% [at 0.35 µM].
Work on `CCC(C(=O)N1CCC2(CC1)Nc1ccc(C)c(C)c1-n1cccc12)c1ccccc1` (stereo not drawn) yielded a max activity of 8.62% [at 2.6 µM].
`CCOC(=O)C1CCN(C(=O)Cn2cccc2-c2nc(-c3ccc(C)cc3)cs2)CC1` showed a max activity of 11.7%.
With `CCOC(=O)C1CCCN(C(=O)Cn2cccc2-c2nc(-c3ccc(C)cc3)cs2)C1` (stereo not drawn) the max activity was -28.8%.
`Cc1ccc(-c2csc(-c3cccn3CC(=O)N3CCC(N4CCCCC4)CC3)n2)cc1` showed a max activity of 6.16% [at 0.16 µM].
`CCN1CCCC1CNC(=O)Cn1cccc1-c1nc(-c2ccccc2)cs1` (stereo not drawn) showed a max activity of -11%.
With `COCCN1CCc2nc(SCc3nc(-c4ccc(OC)c(OC)c4)oc3C)[nH]c(=O)c2C1` the max activity was 34.3% [at 10 µM].
`CN1C(=O)CCc2cc(NC(=O)c3cccs3)ccc21` showed a max activity of 71.4%.
Work on `Cc1ccc(C)c(NC(=O)N2CCN(Cc3nc(-c4ccccc4C)oc3C)CC2)c1` yielded a max activity of 4.41% [at 2.6 µM].
